In the library only some 1.3% were active in any assay of this set; here they are far more common.
NCOA3 inh: human NCOA3 inhibition; Q9Y6Q9; HEK293 GAL4-SRC3 luciferase reporter, luminescence; inhibition, % at 3.6 µM; actives 0.17% (n = 360,000);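 active = inhibition above a per-campaign cutoff, the mean of all compounds plus 3 SD, cut at about 60% in these data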;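 note: 0% = DMSO-treated cells and 100% = gossypol-treated cells at 36 µM; higher means less SRC3-driven luciferase light from the GAL4 reporter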
SRC2 inh: inhibits human steroid receptor coactivator 2 | Q15596 | HEK293 GAL4-SRC2 luciferase reporter, luminescence | actives 0.17% (n = 370,000) | inhibition, % at 9 µM;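 active = inhibition above the mean inhibition of all tested compounds plus 3 SD, set per campaign, cut at about 52% in these data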;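 note: 0% = DMSO treated cells and 100% = cells given Gossypol at 36 µM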
SRC1 inh: human NCOA1 inhibition; HEK293 GAL4-SRC1 luciferase reporter, luminescence; inhibition, % at 3.6 µM; actives 0.12% (n = 360,000);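 active = inhibition above the campaign mean plus 3 SD, with each screening campaign given its own cutoff, cut at about 60% in these data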;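 note: 0% = DMSO treated cells and 100% = gossypol at 36 µM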
LRH-1 inv ag: suppresses constitutive activity of human LRH-1; O00482; HEK293T StAR-luciferase reporter, LRH-1 transfected, 24 h; actives 0.13% (n = 360,000); inhibition, % at 3.6 µM;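 active = inhibition above the mean inhibition of all tested compounds plus 3 SD, cut at about 73% in these data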;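 note: 0% = DMSO wells and 100% = reporter-only cells lacking LRH-1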
Gli-Sufu antag: Gli-Sufu pathway antagonism | actives 0.74% (n = 340,000) | Sufu-KO-LIGHT fibroblasts, Gli luciferase reporter luminescence | inhibition, % at 5 µM;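 active = inhibition above about 55%, limit read from the data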;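 note: 0% = DMSO-treated cells and 100% = wells with medium but no cells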
NR2F2 inh: blocks human COUP-TFII nuclear receptor; P24468; HEK293T NGFI-A luciferase reporter, luminescence; inhibition, % at 8.6 µM; actives 0.7% (n = 370,000); AID 686940;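 active = inhibition above a per-plate cutoff, mean inhibition of test wells between control levels plus 3 SD, cut at about 38% in these data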;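 note: cells cotransfected with COUP-TFII expression vector driving the NGFI-A reporter; 0% = median of COUP-TF2 test wells and 100% = reporter-only cells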
Target sequence (P24468 whole entry, looked up): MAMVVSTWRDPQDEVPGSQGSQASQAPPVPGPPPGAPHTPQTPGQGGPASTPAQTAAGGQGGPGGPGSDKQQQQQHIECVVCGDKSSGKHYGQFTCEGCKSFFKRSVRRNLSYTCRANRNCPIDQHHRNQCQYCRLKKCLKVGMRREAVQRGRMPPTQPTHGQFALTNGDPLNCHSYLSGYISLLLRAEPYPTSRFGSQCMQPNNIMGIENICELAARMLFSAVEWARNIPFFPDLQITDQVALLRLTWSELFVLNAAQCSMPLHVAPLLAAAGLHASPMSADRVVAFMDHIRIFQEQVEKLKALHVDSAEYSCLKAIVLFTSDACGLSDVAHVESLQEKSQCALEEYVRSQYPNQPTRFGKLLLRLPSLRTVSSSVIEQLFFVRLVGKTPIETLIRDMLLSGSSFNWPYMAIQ
Gli-Sufu confirm: Gli-SUFU antagonism confirmation, single concentration. inhibition, % at 5 µM. Sufu-KO-LIGHT cells, Gli luciferase reporter, luminescence. AID 602428. shares compounds with Gli-Sufu antag. actives 40% (n = 2,500);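 active = mean inhibition at 5 µM reaching about 45%, limit read from the data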;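 note: plate controls were DMSO-treated cells for no effect and wells lacking cells for full effect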
SufuKO cytotox: cytotoxic in Gli-SUFU antagonist counter-screen; actives 32% (n = 2,500); shares compounds with Gli-Sufu antag; cytotoxicity, % at 5 µM; Sufu-KO-LIGHT cells cytotoxicity, ATP luminescence;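 active = mean cytotoxicity at 5 µM above about 25%, limit read from the data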;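 note: cells exposed to compound overnight for roughly 16 to 18 hours; plate controls were DMSO wells with cells for no effect and medium without cells for full effect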
Wnt3a cs: Wnt3a reporter inhibition counter-screen. shares compounds with Gli-Sufu antag. Wnt-LIGHT cells, Wnt3a-driven luciferase reporter, luminescence. inhibition, % at 6.25 µM. actives 20% (n = 2,500). AID 651995;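 active = mean inhibition above about 25%, limit read from the data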
* hit, by the source's call; / = no result shown.

SMILES	NCOA3 inh	SRC2 inh	SRC1 inh	LRH-1 inv ag	Gli-Sufu antag	NR2F2 inh	Gli-Sufu confirm	SufuKO cytotox	Wnt3a cs
O=C(c1ccc2c(=O)n(C3CCCC3)c(=S)[nH]c2c1)N1CCCCCC1	4	-11	-26	3	57*	7	51*	35*	-24
C[C@H]1CN([C@@H](C)CO)C(=O)c2c(c3ccccc3n2C)-c2ccccc2CO[C@H]1CN(C)C(=O)Nc1cccc(F)c1	/	15	/	/	/	9	/	/	/
CC(C)=CCC/C(C)=C/CN1C(=O)N(c2ccc(F)cc2)[C@H]2C[C@@H](c3ccccc3)[C@@H](C)[C@@H](C(=O)N3CCOCC3)C[C@H]21	/	15	/	/	/	1	/	/	/
CCCNC(=O)C1(C)CCCN(C(=O)COCc2ccccc2)C1 (stereo not drawn)	-6	8	-18	7	/	-1	/	/	/
CCN(Cc1ccccc1)C(=O)Cn1cnc2c1c(=O)n(C)c(=O)n2C	12	5	2	-22	59*	0	15	17	22
COc1ccc2[nH]c(C)c(CCNC(=S)Nc3ccccc3C)c2c1	-9	-19	3	-8	69*	3	15	9	-12
COC1=C(C)C(=O)C2=C(C1=O)C1C3CC4=C(C(=O)C(OC)=C(C)C4=O)C(CNC(=O)C(C)=O)N3C(C#N)C(C2)N1C (stereo not drawn)	85*	63*	84*	96*	81*	52*	/	/	/
O=S(=O)(NCc1ccccc1)c1cc(Br)ccc1Br	/	-12	/	/	/	1	/	/	/
CC1CCCN(CCOc2cccc(Oc3ccccc3)c2)C1 (stereo not drawn)	0	18	-16	3	51	-12	27	9	-14
COc1ccc(C(C(=O)NC(C)(C)C)N(C(=O)CCC(=O)Nc2cc(C)on2)c2ccccc2F)cc1 (stereo not drawn)	0	14	-4	-24	-12	10	/	/	/
CC(=C1SC(=S)NC1=O)c1ccc(Cl)c(O)c1	/	-4	/	/	/	-4	/	/	/
O=C1CN(C(=O)c2ccccc2F)c2ccccc2N1	9	-10	7	-13	-2	6	/	/	/
CC(C)Oc1ccc(CCNC(=O)C2CCC(=O)N(Cc3cccc(F)c3)C2)cc1 (stereo not drawn)	-9	1	-19	-16	57*	-18	11	-9	-54
Nn1c(CSc2nc3ccccc3o2)nnc1CSc1nc2ccccc2o1	0	-5	-3	8	94*	7	23	-3	11
CCn1c(=O)cc(SCC(=O)N2CCN(C3CCCCC3)CC2)c2ccccc21	3	-47	-17	10	97*	-54	46*	7	22
COc1cccc(/C=N/Nc2ncnc3c2ncn3Cc2ccccc2)c1O	67*	22	53	91*	51	-12	78*	32*	69*
CCOC(=O)C(=CNc1ccc(-c2ccco2)c(Cl)c1)C(=O)OCC	8	-9	1	14	-8	17	/	/	/
O=C(CSCCc1ccccn1)Nc1ccccn1	-2	-45	-4	11	96*	-3	8	25	-6
COC(=O)c1cc2c(c3c4cc(OC)ccc4n(S(=O)(=O)c4cccc(C)c4)c13)C(=O)N(Cc1ccccc1OC)C2	/	15	/	/	/	17	/	/	/
COc1ccc(C2=[N+](C)CCn3cccc32)c(OC)c1	13	4	11	0	70*	12	47*	21	13
NC(=O)c1ccc(N2CCCCC2)c(N2C(=O)C3CC=CCC3C2=O)c1 (stereo not drawn)	1	16	7	6	53	-11	21	2	6
COc1ccc(N(CC(=O)Nc2nccs2)S(=O)(=O)c2c(C)nn(C)c2C)cc1	9	2	8	20	58*	4	32	4	3
CCN(CC)S(=O)(=O)c1cccc(NC(=O)CC2CCCC2)c1	3	-1	-6	9	57*	0	22	10	-8
Cc1nc(N2CCN(C(=O)c3cnccn3)CC2)c2c3c(sc2n1)CC(C(C)(C)C)CC3 (stereo not drawn)	-6	-4	-21	5	51	5	22	5	2
CC1CCC(C(C)C)C(OCC(O)CN2CCCC(C)C2)C1 (stereo not drawn)	9	39	-16	5	7	-8	/	/	/
SMILES	NCOA3 inh	SRC2 inh	SRC1 inh	LRH-1 inv ag	Gli-Sufu antag	NR2F2 inh	Gli-Sufu confirm	SufuKO cytotox	Wnt3a cs
CCOC(=O)C1=CN(Cc2ccco2)S(=O)(=O)N(CC)C1c1cccc(OC)c1 (stereo not drawn)	-4	1	0	-34	52	9	10	22	-16
Cc1[nH]c2ccccc2c1/C=C/c1nc2ccccc2c(=O)n1-c1cccc([N+](=O)[O-])c1	21	3	4	2	50	12	20	8	-8
Cc1ccc(CN2CCC(CNC(=O)Nc3ccccc3F)CC2)cc1	6	-10	15	4	50	9	31	9	-9
O=C1N/C(=C/c2ccc(N3CCOCC3)o2)C(=O)N1c1cccc(Cl)c1	-11	-21	-11	0	-20	-5	/	/	/
CCOC(=O)C1=C(C)OC(N)=C(C#N)C1c1cc2ccccc2nc1N1CCCCC1 (stereo not drawn)	/	/	/	/	50	/	35	16	-14
CC(=O)c1cccc(S(=O)(=O)Nc2cc(C(F)(F)F)ccc2N2CCOCC2)c1	2	-35	7	14	0	-1	/	/	/
COc1ccc(N(CC(=O)Nc2ccc(C)cc2)S(=O)(=O)c2c(C)noc2C)cc1	12	23	9	0	2	14	/	/	/
CC(C)(C)n1nnnc1C(c1ccc2ncccc2c1)N1CCC(O)CC1 (stereo not drawn)	0	-9	4	-9	63*	-9	9	11	8
O=C(c1ccco1)N1CCN(c2ccnc3cc(Cl)ccc23)CC1	11	-10	6	-3	54	8	42	9	-22
C=CCn1c(C)cc(C2=NNC(=Nc3ccc(C)cc3)SC2)c1C	17	-12	-3	-2	20	-2	/	/	/
CS(=O)(=O)c1ccc(OC[C@@H](O)CN2CCC(C(O)(c3ccccc3)c3ccccc3)CC2)cc1	/	8	/	/	/	-21	/	/	/
COc1ccc(CNC2CCN(Cc3ccccc3)CC2)cc1	1	-8	3	-13	58*	-19	18	8	-9
O=c1[nH]c(=O)n(-c2ccc(F)cc2)c2c1C(C(F)(F)F)(C(F)(F)F)N=C(c1ccc(F)cc1)N2	19	-12	6	8	75*	-4	69*	10	77*
Nc1[nH]c(C(=O)c2ccc(Cl)cc2)c(-c2ccc(Br)cc2)c1C(=O)NCc1ccc(Cl)cc1Cl	/	1	/	/	/	-18	/	/	/
